The record followed here is ChEMBL document CHEMBL3988442, “University of Dundee, Small-Polar-MMV Screening Library” (2021).

For some of these results: Potency and affinity values are given separately.

Parameters in all cases: scale not given: direction of the effect not stated beside the values
In test [1] the target is Protein translocase subunit SecA (Escherichia coli (strain K12)) (UniProt P10408). Nature of the test: Assay to Identify E. coli SecA ATPase Inhibitors. It counts as functional. As to conditions: 30 µM.
Protein translocase subunit SecA (Escherichia coli (strain K12)), sequence (P10408 whole entry): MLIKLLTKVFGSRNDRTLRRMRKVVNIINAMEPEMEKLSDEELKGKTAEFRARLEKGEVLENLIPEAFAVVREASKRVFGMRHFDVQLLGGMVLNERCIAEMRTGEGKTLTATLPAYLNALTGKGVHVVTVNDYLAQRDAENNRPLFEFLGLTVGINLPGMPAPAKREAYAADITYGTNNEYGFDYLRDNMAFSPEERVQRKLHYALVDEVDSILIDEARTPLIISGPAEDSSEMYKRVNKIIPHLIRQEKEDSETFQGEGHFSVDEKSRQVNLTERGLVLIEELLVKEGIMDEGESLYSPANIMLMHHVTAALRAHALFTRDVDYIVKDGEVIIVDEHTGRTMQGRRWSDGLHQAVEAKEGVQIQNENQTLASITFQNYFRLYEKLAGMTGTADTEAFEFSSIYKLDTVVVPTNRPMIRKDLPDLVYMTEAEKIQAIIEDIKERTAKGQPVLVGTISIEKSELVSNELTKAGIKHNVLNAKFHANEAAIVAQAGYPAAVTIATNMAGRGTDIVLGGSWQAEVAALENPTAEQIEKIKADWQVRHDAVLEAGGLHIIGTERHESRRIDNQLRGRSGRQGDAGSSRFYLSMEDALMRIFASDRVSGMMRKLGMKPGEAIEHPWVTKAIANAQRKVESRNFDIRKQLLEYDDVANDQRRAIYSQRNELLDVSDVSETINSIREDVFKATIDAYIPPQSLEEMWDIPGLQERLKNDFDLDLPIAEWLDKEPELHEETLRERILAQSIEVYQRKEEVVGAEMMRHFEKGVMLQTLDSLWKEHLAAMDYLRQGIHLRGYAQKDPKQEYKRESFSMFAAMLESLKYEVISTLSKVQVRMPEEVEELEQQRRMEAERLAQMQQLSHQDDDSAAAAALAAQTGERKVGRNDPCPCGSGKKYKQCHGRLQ
Test [2] addresses T1, Ubiquitin-activating enzyme e1, putative (Leishmania donovani (strain BPK282A1)) (UniProt E9BSI1).
T1 sequence (whole entry): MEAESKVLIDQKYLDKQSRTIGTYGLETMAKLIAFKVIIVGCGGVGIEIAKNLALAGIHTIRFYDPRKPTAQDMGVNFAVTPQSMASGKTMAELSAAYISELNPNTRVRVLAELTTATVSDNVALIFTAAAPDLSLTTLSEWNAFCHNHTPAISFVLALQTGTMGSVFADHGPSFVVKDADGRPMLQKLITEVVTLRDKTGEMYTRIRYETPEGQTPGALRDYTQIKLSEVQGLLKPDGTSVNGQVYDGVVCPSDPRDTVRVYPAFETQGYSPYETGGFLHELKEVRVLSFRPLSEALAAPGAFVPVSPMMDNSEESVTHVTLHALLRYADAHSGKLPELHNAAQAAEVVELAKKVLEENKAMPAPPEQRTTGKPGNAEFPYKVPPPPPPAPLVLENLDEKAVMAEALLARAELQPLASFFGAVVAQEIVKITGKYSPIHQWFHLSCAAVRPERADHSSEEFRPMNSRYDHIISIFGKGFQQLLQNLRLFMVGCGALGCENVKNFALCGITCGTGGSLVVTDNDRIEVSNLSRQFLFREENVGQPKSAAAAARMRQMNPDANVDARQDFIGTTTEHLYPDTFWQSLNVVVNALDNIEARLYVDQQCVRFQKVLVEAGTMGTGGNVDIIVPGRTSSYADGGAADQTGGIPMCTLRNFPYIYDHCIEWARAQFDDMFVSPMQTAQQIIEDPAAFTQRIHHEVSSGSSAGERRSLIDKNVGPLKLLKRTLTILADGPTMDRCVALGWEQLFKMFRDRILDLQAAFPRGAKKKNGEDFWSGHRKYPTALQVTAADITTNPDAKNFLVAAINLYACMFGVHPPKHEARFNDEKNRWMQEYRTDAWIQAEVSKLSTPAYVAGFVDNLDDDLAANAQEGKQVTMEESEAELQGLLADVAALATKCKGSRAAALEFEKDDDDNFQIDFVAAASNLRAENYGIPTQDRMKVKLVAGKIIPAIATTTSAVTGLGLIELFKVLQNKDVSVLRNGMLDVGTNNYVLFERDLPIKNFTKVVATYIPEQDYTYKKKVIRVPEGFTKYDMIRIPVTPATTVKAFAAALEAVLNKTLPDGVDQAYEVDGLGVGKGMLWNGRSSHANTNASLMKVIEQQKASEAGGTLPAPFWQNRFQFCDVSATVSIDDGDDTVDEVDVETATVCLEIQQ
The test can be described thus: Leishmania donovani Ubiquitin Activating Enzyme (LdE1). The note with it: 30 µM. It counts as functional.

Test [3] concerns the target AMP-activated protein kinase, AMPK (Homo sapiens) (UniProt P54646+O43741+P54619+Q9UGJ0+Q9Y478+Q13131+Q9UGI9). The test can be described thus: AMP-dependent Kinase enzyme assay. An in vitro enzyme assay that detects ADP turnover that is directly proportional to AMPK activity. This uses naive AMPK that is activated during the assay with MK-8722. It is filed as functional. The note with it: 30 µM.

The target of test [4] is Sialic acid-binding Ig-like lectin 9 (Homo sapiens) (UniProt Q9Y336). Nature of the test: Hs-Siglec9 ALPHAscreen SOP 20170721. The note with it: 10 µM.
Sialic acid-binding Ig-like lectin 9 (Homo sapiens), sequence (Q9Y336 whole entry): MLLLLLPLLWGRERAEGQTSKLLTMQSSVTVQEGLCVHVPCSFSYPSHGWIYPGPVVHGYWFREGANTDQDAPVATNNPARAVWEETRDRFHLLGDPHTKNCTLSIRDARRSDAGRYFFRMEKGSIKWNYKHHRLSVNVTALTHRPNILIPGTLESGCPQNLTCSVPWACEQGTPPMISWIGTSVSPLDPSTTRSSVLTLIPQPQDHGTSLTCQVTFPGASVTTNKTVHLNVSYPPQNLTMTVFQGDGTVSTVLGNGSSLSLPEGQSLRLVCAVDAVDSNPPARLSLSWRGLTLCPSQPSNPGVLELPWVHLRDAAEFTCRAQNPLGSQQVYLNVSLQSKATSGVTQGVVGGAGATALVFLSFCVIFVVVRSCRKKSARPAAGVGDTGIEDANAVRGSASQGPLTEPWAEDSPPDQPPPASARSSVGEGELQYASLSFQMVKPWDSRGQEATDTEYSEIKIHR
The next test relates to Trypanosoma cruzi. Nature of the test: Trypanosoma cruzi phosphomannomutase and mannose-1-phosphate guanylyltransferase assay. It counts as functional. As to conditions: 10 µM.
Test [5] deals with T2, Arginase-2, mitochondrial (Homo sapiens) (UniProt P78540).
T2 sequence (whole entry): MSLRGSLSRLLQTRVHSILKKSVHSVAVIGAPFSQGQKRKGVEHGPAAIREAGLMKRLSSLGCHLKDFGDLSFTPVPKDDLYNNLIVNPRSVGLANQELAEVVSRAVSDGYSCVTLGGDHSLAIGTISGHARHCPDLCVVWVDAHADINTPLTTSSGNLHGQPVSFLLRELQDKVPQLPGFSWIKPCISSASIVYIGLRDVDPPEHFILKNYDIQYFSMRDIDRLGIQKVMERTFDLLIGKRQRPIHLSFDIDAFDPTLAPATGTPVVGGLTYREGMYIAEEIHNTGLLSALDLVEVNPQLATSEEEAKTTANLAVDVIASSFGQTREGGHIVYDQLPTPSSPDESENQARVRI
The test can be described thus: in vitro enzyme assay to detect the production of urea directly proportional to the activity of Arginase II. Note: in the data most compounds retested in dose-response had high values. It is filed as functional. The note with it: 33.3 µM.

Test [6] addresses T3, Proteasome subunit beta (Trypanosoma cruzi) (UniProt O96673).
T3 sequence (whole entry): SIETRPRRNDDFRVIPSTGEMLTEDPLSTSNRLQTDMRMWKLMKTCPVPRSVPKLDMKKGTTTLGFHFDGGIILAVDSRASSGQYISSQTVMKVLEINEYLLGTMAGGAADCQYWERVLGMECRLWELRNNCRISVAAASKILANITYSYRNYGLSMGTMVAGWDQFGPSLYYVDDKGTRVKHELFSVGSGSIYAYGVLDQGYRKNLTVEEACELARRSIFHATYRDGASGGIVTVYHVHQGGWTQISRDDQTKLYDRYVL
Nature of the test: Trypanosoma cruzi proteasome chymotrypsin-like activity (TcProtChymo) assay. Note: in the data most compounds retested in dose-response had high values. As to conditions: 9.37 µM. It is filed as functional.

The next test is filed under the species Homo sapiens. Nature of the test: To identify inhibition of the IFN signalling (Jak-Stat) pathway via expression of an eGFP reporter gene under the control of an IFN-stimulated response element (ISRE) containing MxA promoter. As to conditions: 30 µM. It is filed as functional.
Test [7] has as its target T4, Tyrosyl-tRNA synthetase, putative (Trypanosoma cruzi (strain CL Brener)) (UniProt Q4DSP6).
T4 sequence (whole entry): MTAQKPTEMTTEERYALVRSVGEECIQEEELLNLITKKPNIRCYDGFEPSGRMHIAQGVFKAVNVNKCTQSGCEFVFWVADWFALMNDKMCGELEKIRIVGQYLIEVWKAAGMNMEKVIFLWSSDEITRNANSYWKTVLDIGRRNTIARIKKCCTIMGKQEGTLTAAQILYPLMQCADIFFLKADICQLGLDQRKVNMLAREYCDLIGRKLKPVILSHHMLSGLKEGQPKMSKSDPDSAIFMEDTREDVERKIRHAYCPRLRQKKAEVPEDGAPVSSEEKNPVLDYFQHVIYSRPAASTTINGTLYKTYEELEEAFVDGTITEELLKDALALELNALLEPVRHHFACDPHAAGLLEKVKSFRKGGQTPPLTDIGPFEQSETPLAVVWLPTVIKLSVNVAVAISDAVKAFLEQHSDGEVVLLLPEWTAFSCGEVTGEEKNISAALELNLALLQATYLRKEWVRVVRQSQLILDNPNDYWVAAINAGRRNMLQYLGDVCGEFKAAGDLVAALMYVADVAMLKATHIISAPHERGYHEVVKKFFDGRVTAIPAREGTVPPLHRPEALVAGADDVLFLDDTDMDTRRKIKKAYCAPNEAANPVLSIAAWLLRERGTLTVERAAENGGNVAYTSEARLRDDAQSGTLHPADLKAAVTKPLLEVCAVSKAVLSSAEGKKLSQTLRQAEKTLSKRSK
The test can be described thus: Trypanosoma cruzi tyrosyl tRNA synthetase (TcYRS) _High Tyrosine SOP. Note: in the data most compounds retested in dose-response had high values. It is filed as functional. As to conditions: 30 µM.

Test [8] addresses T4, Tyrosyl-tRNA synthetase, putative (Trypanosoma cruzi (strain CL Brener)). Nature of the test: Trypanosoma cruzi tyrosyl tRNA synthetase (TcYRS) SOP. It is filed as functional. As to conditions: 30 µM.
Test [9] has as its target Chromo domain-containing protein 1 (Saccharomyces cerevisiae (strain ATCC 204508 / S288c) (Baker's yeast)) (UniProt P32657). The test can be described thus: ScCHD-1 Enzyme Inhibition Assay. Note: in the data most compounds retested in dose-response had high values. It is filed as functional. The note with it: 30 µM.

Chromo domain-containing protein 1 (Saccharomyces cerevisiae (strain ATCC 204508 / S288c) (Baker's yeast)), sequence (P32657 whole entry, the tested form may be a part): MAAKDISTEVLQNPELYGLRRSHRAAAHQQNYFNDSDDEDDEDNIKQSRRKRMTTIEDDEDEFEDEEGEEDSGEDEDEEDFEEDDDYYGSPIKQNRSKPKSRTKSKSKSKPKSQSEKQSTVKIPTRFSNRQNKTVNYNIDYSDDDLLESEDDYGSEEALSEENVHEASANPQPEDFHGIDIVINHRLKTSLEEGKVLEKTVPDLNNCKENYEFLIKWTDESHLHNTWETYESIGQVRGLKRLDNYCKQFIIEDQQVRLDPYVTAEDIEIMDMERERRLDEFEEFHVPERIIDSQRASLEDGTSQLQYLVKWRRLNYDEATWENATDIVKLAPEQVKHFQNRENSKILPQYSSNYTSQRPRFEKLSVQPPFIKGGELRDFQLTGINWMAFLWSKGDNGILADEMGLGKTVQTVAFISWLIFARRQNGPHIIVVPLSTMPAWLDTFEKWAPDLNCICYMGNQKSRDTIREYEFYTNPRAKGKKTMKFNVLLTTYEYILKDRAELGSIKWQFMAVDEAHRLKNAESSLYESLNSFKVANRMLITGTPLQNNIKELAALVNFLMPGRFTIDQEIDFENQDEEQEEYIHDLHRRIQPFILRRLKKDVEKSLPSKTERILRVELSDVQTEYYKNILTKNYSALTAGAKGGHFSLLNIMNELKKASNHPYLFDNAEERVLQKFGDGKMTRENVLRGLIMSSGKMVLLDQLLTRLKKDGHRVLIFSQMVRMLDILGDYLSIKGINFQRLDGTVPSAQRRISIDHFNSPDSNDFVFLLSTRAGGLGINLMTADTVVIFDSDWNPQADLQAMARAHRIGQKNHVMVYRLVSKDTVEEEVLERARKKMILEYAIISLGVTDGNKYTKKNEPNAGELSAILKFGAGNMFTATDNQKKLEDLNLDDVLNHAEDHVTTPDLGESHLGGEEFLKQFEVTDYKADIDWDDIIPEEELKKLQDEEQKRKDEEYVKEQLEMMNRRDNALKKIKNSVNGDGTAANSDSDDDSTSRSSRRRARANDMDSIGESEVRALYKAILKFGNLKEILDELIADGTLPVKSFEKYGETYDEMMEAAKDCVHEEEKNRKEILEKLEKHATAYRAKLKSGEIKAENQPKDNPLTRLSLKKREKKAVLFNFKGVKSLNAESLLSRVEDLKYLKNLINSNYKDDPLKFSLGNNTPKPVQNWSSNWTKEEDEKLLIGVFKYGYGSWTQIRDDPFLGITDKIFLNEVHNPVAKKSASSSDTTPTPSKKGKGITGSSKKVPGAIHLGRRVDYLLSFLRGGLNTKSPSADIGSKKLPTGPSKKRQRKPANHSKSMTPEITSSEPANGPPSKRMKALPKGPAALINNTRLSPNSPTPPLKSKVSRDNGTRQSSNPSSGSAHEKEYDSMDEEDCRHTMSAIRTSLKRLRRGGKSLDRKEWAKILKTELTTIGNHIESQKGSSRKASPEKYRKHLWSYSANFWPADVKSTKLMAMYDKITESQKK

For the compound `CCc1noc(C(C)N2CCN(Cc3noc(C)n3)CC2)n1` (stereo not drawn), the Percent Effect in [1] was 1.26%; in [2], 21.1%; in test [3], -0.566%; in test [4], -7.24%; in the test on Trypanosoma cruzi, 1.32%; in [5] it was -4.21%. Besides, the Percent Effect is 19.6% in [6]; 15.5% in the test filed under Homo sapiens; 6.37% in test [7]; 17.1% in test [8]; -7.65% in test [9].

With `Cc1noc(C)c1CN1CC[C@H]2OCC[C@@H](C(=O)NCC3CC3)[C@@H]2C1`, the Percent Effect in test [1] was -4.39%; in [2], 2.67%; in test [3] it was 1.83%; in test [4], 6.75%; in the test on Trypanosoma cruzi it was -1.54%; in test [5], -25.3%. Moreover, the Percent Effect in [6] was 8.21%; in the test listed under Homo sapiens, -17.4%; in test [7], 0%; in test [8] it was 12.5%; in test [9] it was -5.06%.

As for `CCn1nc(C)c2ncnc(NCC(=O)N3CCOCC3)c21`, the Percent Effect in test [1] was -1.89%; in [2], 9.33%; in test [3], -3.08%; in test [4], 10.4%; with Trypanosoma cruzi, 2.55%; in test [5] it was -8.28%. For the same compound, the Percent Effect in [6] was 14.4%; in the test filed under Homo sapiens it was 30.3%; in test [7], -28.6%; in test [8], 5.13%; in test [9] it was -9.1%.

For the compound `COCCc1noc(CN(C)C2CCCN(c3ccc(C)nn3)C2)n1` (stereo not drawn), the Percent Effect in test [1] was -2.39%; in test [2] it was 2.67%; in [3], -6.26%; in test [4] it was 0.801%; with Trypanosoma cruzi it was 3.41%; in test [5], 1.56%. For the same compound, the Percent Effect in [6] was 11.9%; in the test listed under Homo sapiens, -8.02%; in test [7], 4.92%; in [8] it was 6.17%; in test [9], -2.05%.

Regarding `Cn1ncc2c(NCCOc3ccc(F)cc3)nc(C3CCCC3)nc21`, the Percent Effect was -2.15% in test [1]; 5.48% in test [2]; 12.7% in test [3]; 7.22% in test [4]; 9.79% in the test with Trypanosoma cruzi; 2.27% in [5]. For the same compound, the Percent Effect in [6] was -0.355%; in the test listed under Homo sapiens it was 49.2%; in test [7], 5.38%; in [8], 10%; in test [9] it was -3.29%.

Take `Cc1n[nH]c(C2CN(C(=O)CCc3ccco3)CCO2)n1` (stereo not drawn): the Percent Effect was -1.8% in test [1]; 7.89% in test [2]; 9.83% in [3]; -2.52% in test [4]; 3.6% in the test on Trypanosoma cruzi; 3.55% in test [5]. Also, the Percent Effect in [6] is 21%; in the test listed under Homo sapiens, 21.1%; in test [7] it was 2.13%; in [8] it was 7.79%; in [9] it was -3.66%.

Turning to `Cc1occc1C(=O)N1CCc2ncnc(-c3cnn(C)c3)c2CC1`, the Percent Effect in test [1] was -2.67%; in test [2], -5.41%; in test [3] it was -4.37%; in [4], 0.728%; in the test on Trypanosoma cruzi, 6.75%; in test [5], -1.24%. Moreover, the Percent Effect in [6] is 4.21%; in the test listed under Homo sapiens, 4.88%; in [7] it was 1.07%; in test [8] it was 3.7%; in test [9], -4.52%.

As for `CC(C)c1nnc2ccc(N3CCC(C(=O)Nc4nccs4)CC3)nn12`, the Percent Effect in test [1] was -2.74%; in test [2], 9.33%; in [3] it was 5.47%; in test [4] it was 1.19%; in the test on Trypanosoma cruzi, 3.54%; in test [5] it was -0.528%. The Percent Effect in test [6] was 12.6%; in the test filed under Homo sapiens, 82.9%; in test [7], 13.8%; in test [8], 23.1%; in test [9], -2.21%.
